Source: PubChem (National Center for Advancing Translational Sciences (NCATS))
Shown are actives, neighbours in structure and some others; about 18% of the full set was active somewhere.
RORg inh – inhibitors of mouse ROR gamma transcriptional activity; P51450; AID 2551; hit rate 5.4% among 310,000; Potency, µM (highest dose often 53.6 µM), usual class: inhibitors; Drosophila S2 Gal4-RORgamma UAS-luciferase reporter, 20 h; also: nearly all actives have a fitted effect of over 60% in size
Target sequence (P51450 whole entry, looked up, the tested form may be a part): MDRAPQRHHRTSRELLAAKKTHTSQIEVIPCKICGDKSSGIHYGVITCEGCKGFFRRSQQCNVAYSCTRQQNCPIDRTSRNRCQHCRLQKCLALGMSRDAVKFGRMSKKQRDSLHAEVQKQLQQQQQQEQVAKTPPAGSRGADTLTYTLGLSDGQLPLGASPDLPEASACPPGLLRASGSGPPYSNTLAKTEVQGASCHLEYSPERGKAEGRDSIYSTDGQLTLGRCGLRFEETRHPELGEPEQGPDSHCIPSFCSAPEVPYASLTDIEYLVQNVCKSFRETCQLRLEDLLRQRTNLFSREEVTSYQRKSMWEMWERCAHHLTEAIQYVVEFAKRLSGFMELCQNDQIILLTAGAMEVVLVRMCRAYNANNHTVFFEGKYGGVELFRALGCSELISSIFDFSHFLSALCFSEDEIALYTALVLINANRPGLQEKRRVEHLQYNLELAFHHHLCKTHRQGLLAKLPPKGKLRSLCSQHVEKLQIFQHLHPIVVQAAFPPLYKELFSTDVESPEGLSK
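Stable Schneider cell line, Gal4 DNA-binding domain fused to ROR gamma, UAS-luciferase. Cmpd 1 hr RT → CuSO4 700 uM final → 20 hr RT → luciferase reagent 10 min → luminescence.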
LDHA block – blocks human lactate dehydrogenase A; P00338; purified LDHA, NADH/diaphorase-resazurin fluorescence; stronger effect = lower value; activity change, % (values are at about 110 or 230 µM); hit rate 0.15% among 480,000; in the data active = activity change below about -30%; inconclusive = mostly about -25% to -30%
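LDH5 2 nM; NADH 0.06 mM, pyruvate 0.2 mM; 200 mM Tris pH 7.4, EDTA, Tween-20; 5 min RT. Detection: diaphorase 0.133 mg/mL + resazurin 37 µM, fluorescence ex540/em590 at 0 and 20 min; normalized to enzyme-free and DMSO wells.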
DT40 TDP1 CPT – growth inhibition of DT40 Tdp1-/-;hTDP1 cells with camptothecin (screen for TDP1 inhibitors) | chicken DT40 Tdp1-/-;hTDP1 cells + 20 nM CPT, ATP luminescence, 48 h | Potency, µM (series often up to 46.2 µM), hits mostly inhibitors | hit rate 12% among 420,000; also: nearly all actives have a fitted effect of over 55% in size
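Chicken DT40 Tdp1-/- cells stably complemented with human TDP1 were seeded at 400 cells/well in medium containing 20 nM camptothecin, exposed to pin-transferred compounds, and grown at 37 °C for at least 48 hr. Viability was read as ATP luminescence.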
IL1B secr inh – inhibitors of inflammasome signaling (IL-1 beta secretion). THP-1 LPS/ATP IL-1B secretion, AlphaLISA, 16 h; stronger effect = lower value. activity change, % at 57.5 µM. hit rate 4.7% among 360,000; in the data active = activity change below about -50%; inconclusive = mostly about -30% to -49%
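Secreted IL-1B measured by AlphaLISA bead assay after 16 h compound exposure of THP-1 cells; compounds (final up to 57.5 uM) added 1 h before LPS (250 ng/mL) and ATP (1.25 mM) stimulation; lower signal means less secretion.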
TDP1 cell noCPT – qHTS for Inhibitors of human tyrosyl-DNA phosphodiesterase 1 (TDP1): qHTS in cells in absence of CPT | DT40 Tdp1-/- hTDP1 cells, no CPT, ATP luminescence, 48 h | Potency, µM (doses to about 46.2 µM), most hits filed as inhibitors | hit rate 15% among 420,000 | AID 686978, 2013; also: nearly all actives have a fitted effect of over 55% in size
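Chicken DT40 Tdp1-/- cells stably complemented with human TDP1 were seeded at 400 cells/well with DMSO in place of 20 nM camptothecin. After compound pinning, cells grew at least 48 hr at 37 °C; viability read by CellTiter-Glo luminescence.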
VP16 counter – inhibits Gal4-VP16 luciferase reporter, ROR gamma counter-screen; Drosophila S2 Gal4-VP16 UAS-luciferase, luminescence, 20 h; Potency, µM (highest dose often 53.6 µM), actives largely listed as inhibitors; hit rate 3.5% among 310,000; AID 2546;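 also: Gal4-VP16 expression switched on by copper sulfate through the metallothionein promoter; nearly all actives have a fitted effect of over 50% in size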
A number is an active result; – = inactive; ? = inconclusive; · = no result shown. Unless noted, calls follow the shape of the dose curve; as a rule, active = well fitted curve in the direction sought with a large enough effect; inconclusive = small, poorly fitted or top-dose-only effect, or another doubt; inactive = no such curve, though single readings can be large; an effect the other way counts as inactive or inconclusive.

SMILES | RORg inh | LDHA block | DT40 TDP1 CPT | IL1B secr inh | TDP1 cell noCPT | VP16 counter
Cc1nc2ccccn2c1C(=O)NC1CCCc2ccccc21 (stereo not drawn) | ? | – | 7.3µM | – | 7.3µM | 13µM
COc1cc(-c2nccc3cc4c(cc23)OCO4)cc(OC)c1OC | · | – | 5.8µM | – | 4.61µM | ·
Cc1cc(C2CCCN2Cc2nc(-c3ccccc3)oc2C)on1 (stereo not drawn) | · | – | · | · | · | ·
O=C1/C(=C/c2cccnc2)SC(=S)N1c1ccccc1 | ? | – | – | – | – | –
Cc1cc(NC(=O)c2ccc(F)cc2F)n(-c2nc3ccccc3[nH]2)n1 | 1.1µM | – | ? | – | – | 1.8µM
O=C(CSc1nnc(-c2cccc([S+](=O)([O-])NC3CCCC3)c2)n1-c1ccccc1)Nc1ccc(C(=O)O)cc1 | · | – | · | · | · | ·
CCOC(=O)c1c(C)sc(-c2c(-c3ccc(OC)c(F)c3)[nH]c3[nH]c(=O)[nH]c(=O)c23)c1O | · | – | ? | · | ? | ·
O=C1N[C@@H](Cc2c[nH]c3ccccc23)COC(=O)[C@H](Cc2ccc(F)cc2)C/C=C\C[C@@H]1CC(=O)N(CCO)Cc1ccccc1 | · | – | ? | – | ? | ·
O=C(CN1CCC(Cc2ccccc2)CC1)NC(=O)NCc1ccccc1 | – | – | – | -52 | – | –
Clc1cccc(-n2cccc2)c1 | · | – | · | · | · | ·
CN(Cc1ccc(-c2ccc(Cl)cc2)o1)C(=O)CNC(=O)c1ccccc1F | · | – | · | · | · | ·
O=C(NCC1CC1)C1(C(F)(F)F)CC(CCc2ccccc2)CCCO1 (stereo not drawn) | – | – | 21µM | – | 21µM | –
CCCCc1ccc(NC(=O)C(=O)NCCN2CCN(Cc3ccc([N+](=O)[O-])cc3)CC2)cc1 | ? | – | 3.3µM | – | 0.73µM | –
S=c1[nH]nc(-c2cccs2)n1/N=C/c1cn(-c2ccccc2)nc1-c1cccs1 | 7.94µM | – | – | · | – | ?
CCC1CCCCN1CCCNC(=O)C1CCC(CNS(=O)(=O)c2c(C)cc(C)cc2C)CC1 (stereo not drawn) | – | – | 29.1µM | – | ? | –
CCCCNC(=O)c1ccc2nc[nH]c2c1 | · | – | · | · | · | ·
CN(C(=O)CCl)C1CCCc2ccccc21 (stereo not drawn) | ? | – | 2.6µM | -107 | 2.9µM | –
CS(=O)(=O)c1ccc(-c2nc(-c3ccc(F)cc3)c(-c3ccncc3)[nH]2)cc1 | · | · | ? | · | 27.5µM | ·
Cc1ccc(C)c(NC(=O)N2CCN(C(=O)c3nsc4ccccc34)CC2)c1 | · | – | ? | · | 18.4µM | ·
COC(=O)/C(=C\Nc1ccc(Cl)cc1Cl)NC(=O)c1ccc(OC)cc1 | – | – | 3.66µM | – | 4.11µM | –
N#Cc1cccc(-c2ccc3ncnc(NC4CCNCC4)c3c2)c1 | – | · | – | · | – | –
Cc1ccc(Nc2nc3ccccc3c(=O)s2)cc1C | 2.82µM | – | 16.4µM | – | 11.6µM | 3.55µM
Cc1ccc2nc(C(=O)N3CCN(c4ccccc4)CC3)cn2c1 | · | – | · | · | · | ·
CCOC(=O)c1cnn(-c2ccccc2)c1-n1cccc1 | – | – | – | – | – | –
C=C(C)C(=O)Oc1ccc(N=Nc2ccc(C)cc2)ccc1=O | · | – | 10µM | ? | 2.9µM | ·
SMILES | RORg inh | LDHA block | DT40 TDP1 CPT | IL1B secr inh | TDP1 cell noCPT | VP16 counter
CCCCCCNc1nc(-c2ccc(OC)cc2)c(CCC(=O)O)s1 | ? | – | – | – | – | 16µM
CC1CCCN(c2nnc(NC(=O)Nc3ccc(F)c(Cl)c3)s2)C1 (stereo not drawn) | · | – | · | · | · | ·
Cc1ccc(Nc2nc(CN3CCN(S(=O)(=O)c4ccc(C)cc4)CC3)cs2)cc1 | · | – | · | · | · | ·
Brc1ccc(-c2nnc(-c3cccs3)o2)o1 | · | – | · | · | · | ·
CC(Oc1ccc(Cl)cc1Cl)C(=O)NNC(=O)C(=O)N1CCCC1 (stereo not drawn) | – | – | – | – | ? | –
CCOC(=O)c1ccc(N2C(=O)c3n[nH]c(-c4ccco4)c3C2c2ccc(F)cc2)cc1 (stereo not drawn) | · | – | 23.1µM | · | 23.1µM | ·
COc1ccc(C(=O)c2cn(Cc3cccc(C)c3)c3cc4c(cc3c2=O)OCCO4)cc1OC | · | – | ? | · | 20.6µM | ·
O=C(Nc1nnc(SCc2ccccc2)s1)c1cc(=O)c2ccccc2o1 | · | – | · | · | · | ·
Cc1cccc(OCCCCCNCCO)c1 | – | – | – | – | – | –
COc1ccccc1C(=O)Nc1sc(C(=O)N2CCCC2)c(C)c1C#N | 4µM | – | – | – | – | 7.9µM
O=C1CC(c2ccccc2)CC2=C1C(c1ccccn1)Nc1ccccc1N2 (stereo not drawn) | – | – | – | – | – | –
COc1ccc(OC)c(S(=O)(=O)NCCCN2CCOCC2)c1 | · | – | – | – | – | ·
CCN(CC)CCCC(C)NC(=O)c1cccc(S(=O)(=O)N2CCc3ccccc32)c1 (stereo not drawn) | – | – | – | ? | – | –
COCCNC(=O)/C=C/c1ccc(C(C)(C)C)cc1 | · | – | · | · | · | ·
CCc1c(C)c2ccc(O)c(CN3CCCC3)c2oc1=O | – | – | – | – | – | –
CCCOc1ccc(C(=O)C(CCC(CNC(C)(C)C)C(=O)c2ccc(OCCC)cc2)CNC(C)(C)C)cc1 (stereo not drawn) | · | – | · | · | · | ·
CCN(CC)C(=O)CSc1nc2ccsc2c(=O)n1CCCC(=O)NCCc1ccc(S(N)(=O)=O)cc1 | – | – | 4.1µM | – | 29µM | –
COC(=O)CNC(c1ccccc1)c1cc(Br)ccc1NC(=O)c1ccccc1 (stereo not drawn) | · | – | 20.6µM | · | ? | ·
CC(C)CNC(=O)COC(=O)c1cc(-c2ccco2)nc2ccccc12 | · | – | · | · | · | ·
NCc1ccc(OCc2ccccc2)cc1 | · | – | · | · | · | ·
COC(C[C@@H]1O[C@H]1C(=O)COCc1ccccc1)OC | · | – | 16.4µM | – | 20.6µM | ·
CC(C)Oc1cccc(C2CC(=O)Nc3nc(N)sc32)c1 (stereo not drawn) | · | – | · | · | · | ·
Nc1nnc(SCC(=O)Nc2nnc(-c3ccccc3)o2)s1 | · | – | – | – | – | ·
CN(Cc1ccc(C(C)(C)C)cc1)C(=O)C1CSC2(C)CCC(=O)N12 (stereo not drawn) | · | – | 16µM | – | ? | ·
